Compound activity as filed in PubChem BioAssay.
V-ATPase pHluor: regulators of yeast V-ATPase proton transport. S. cerevisiae, pHLuorin cytosolic pH fluorescence. response, % at 10 µM. 0.37% of 350,000 active. AID 504577; in the data active = response mostly above about 7.3%, no sharp cut-off; inactive = mostly below about 5.4%; note: actives read high
Rce1 inhib: yeast Ras-converting enzyme inhibition; yeast membranes, quenched prenylated peptide cleavage fluorescence; calls only; Q03530; 0.27% of 290,000 active;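 active = fall in fluorescence gain of 50% or more versus controls, with final raw signal at or below 3038400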;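 note: plate controls were neutral control wells for no effect and wells lacking membranes for full effect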
NSD2 inh: NSD2 (human) methyltransferase inhibition; O96028; NSD2 peptide methylation, AlphaScreen, 120 min; inhibition, % at 12.5 µM; 0.54% of 310,000 active; AID 743445; in the data active = inhibition above about 50%
GC-A act: GC-A (human) enzyme activation; HEK293 GC-A cells, cGMP TR-FRET, EC30 ANP; 0% at EC30 ANP, 100% saturating ANP; activation, % at 10 µM; 0.14% of 370,000 active; in the data active = activation above about 40%
Efflux pump mplx: inhibitors of Candida antifungal efflux pumps expressed in yeast; 0.44% of 330,000 active; S. cerevisiae Candida pump triplex, Nile Red efflux; inhibition, % at 10 µM; AID 485275;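 active = plate passing quality check with inhibition over a set limit, or well fluorescence over plate mean plus 4 SD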;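 note: Nile Red retained in pooled yeast measured as flow cytometry median fluorescence; 0% = buffer negative control and 100% = Enniatin B positive control; higher means more Nile Red kept so more efflux inhibition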
NPR2 activator: GC-B (human) receptor activation; P20594; 0.11% of 370,000 active; HEK293-GC-B cells, CNP EC30, cGMP TR-FRET; 0% at EC30 CNP, 100% saturating CNP; activation, % at 10 µM;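 active = activation at 10 µM reaching about 35% in either raw or pattern-adjusted values, limit read from the data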
V-ATPase pH SP: modulates yeast V-ATPase proton transport; AID 602197; 2% of 980 active; response, % at 10 µM; shares compounds with V-ATPase pHluor; S. cerevisiae pHLuorin cytosolic pH; in the data active = response above about 24%;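 note: plate controls were vehicle wells for no effect and positive control wells for full effect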
Numbers without * were called inactive; i = inactive; . = not tested or not shown. Only some compounds are listed: those with a hit (about 1.6% of all), similar ones and a draw of the others.

SMILES | V-ATPase pHluor | Rce1 inhib | NSD2 inh | GC-A act | Efflux pump mplx | NPR2 activator | V-ATPase pH SP
CC(C)C(=O)N1CC[C@H]2[C@H](CCCN2Cc2cc(F)cc(F)c2)C1 | . | . | . | 0.5 | . | 3.7 | .
O=C(NNc1nc2ccccc2s1)c1ccc(F)cc1 | 5.8* | i | -4.8 | -5.5 | -0.3 | -0.8 | 3.0
Cc1nc(N2CCN(C(=O)COc3ccccc3C)CC2)c2c3c(sc2n1)CCCC3 | . | . | . | -7.0 | . | -8.9 | .
Cc1cc(C)cc(NC(=O)Cc2ccc(NC3=NC4CS(=O)(=O)CC4S3)cc2)c1 (stereo not given) | 5.2 | i | . | -3.4 | 0.1 | -4.9 | .
Nc1ccc(C(=O)N2CCCC2)cc1 | 3.1 | i | -1.8 | 0.6 | 0.3 | 3.4 | .
CC(Oc1cc(F)ccc1[N+](=O)[O-])C(=O)Nc1ccc(S(=O)(=O)N2CCCC2)cc1 (stereo not given) | 14.9* | i | 1.2 | 3.6 | 0.0 | 12.8 | -3.3
Cn1c(CSCc2ccc(F)cc2)nnc1SCC(=O)Nc1nccs1 | 0.3 | i | -2.5 | 0.9 | 0.0 | 1.3 | .
COc1ccccc1CNS(=O)(=O)c1ccc2c(c1)CCCN2C(C)=O | 12.5* | i | 3.0 | 1.4 | -0.2 | 3.9 | -17.8
COC(=O)c1cc2c(=O)n3ccccc3nc2n(Cc2cccnc2)c1=N | . | i | . | . | 0.1 | . | .
CC(C)CN1C(=O)[C@]2(CC(=O)N(C)C2c2ccccc2)c2cc(-n3cc(-c4ccccc4)nn3)ccc21 (stereo not given in full) | . | . | . | 5.2 | . | 2.8 | .
Cc1ccc(CN[C@@H]2CC[C@@]34CCCN3C(=O)CCC[C@H]4C2)cc1 | . | . | . | 1.9 | . | 1.9 | .
O=[N+]([O-])c1cc([N+](=O)[O-])c(N2CCCCCC2)cc1NCCO | 8.3* | i | -0.4 | -1.2 | -0.2 | 0.3 | -0.6
COc1ccc(C2C3=C(CC(C)(C)CC3=O)Oc3ncn4nc(-c5ccccc5)nc4c32)cc1 (stereo not given) | 12.2* | . | . | -6.0 | . | -11.9 | -1.1
CN(C)S(=O)(=O)c1ccc(C(=O)NCC(=O)Nc2ccc(F)c(F)c2)cc1 | 7.0* | i | -0.3 | -1.9 | 0.0 | -0.6 | 0.9
O=C(O)c1cc(-c2ccc(Cl)c(Cl)c2)n(-c2ccc(F)cc2)n1 | 12.5* | i | -0.3 | 2.6 | -0.1 | -4.3 | 1.2
CCOC(=O)[C@]12CCCCC/C=C\1N(Cc1ccc(OC)cc1)C(=O)[C@H]2CC(=O)NCCCOC | . | . | . | -2.8 | . | -8.2 | .
C=CCn1c(SCC(=O)Nc2c(C)n(C)n(-c3ccccc3)c2=O)nc2scc(-c3ccccc3)c2c1=O | 13.1* | i | -1.0 | -2.0 | 0.0 | -3.0 | 1.4
O=C(CSc1nnc(-c2ccccc2)n1Cc1ccccc1)NNC(=O)c1ccccc1O | 5.4 | i | -2.1 | -0.3 | 0.2 | 1.2 | .
COc1cccc2c1nc(C)c1cc(C)oc12 | 10.6* | i | 19.4 | -7.2 | 0.4 | 3.8 | -4.5
CN1CCN(C2CC(=O)N(Cc3ccc(N4CCCC4=O)cc3)C2=O)CC1 (stereo not given) | 10.7* | i | 1.1 | 0.1 | 0.0 | 4.1 | -2.9
C/C(=C/c1ccccc1)C(=O)N1CCC(C)CC1 | 11.2* | i | -2.0 | -4.6 | 0.1 | 5.9 | -1.8
COc1cccc(Oc2cn[nH]c2-c2ccc(OC)cc2O)c1 | -2.0 | i | 0.5 | 0.1 | 0.1 | -2.4 | .
O=C(CCN1CCN(c2ccccc2F)CC1)c1ccc(Br)cc1 | 2.8 | i | . | . | 0.0 | . | .
O=C(CCl)NN1C(=O)NC(c2ccccc2)(c2ccccc2)C1=O | 12.0* | i | 1.1 | -0.7 | -0.2 | 0.4 | 0.6
O=C(C1CCN(c2ncnc3c2sc2cccc(F)c23)CC1)N1CCN(C(=O)C2CCCO2)CC1 (stereo not given) | . | . | -5.8 | 6.2 | . | -8.6 | .
Cc1n[nH]c(=S)n1Cc1ccccc1 | 9.8* | i | 34.7 | -2.3 | -0.2 | -3.3 | -7.3
Cc1ccc(S(=O)(=O)NCCC(=O)N2CCN(S(=O)(=O)c3cccc(F)c3)CC2)cc1C | 9.1* | i | -0.3 | 2.6 | 0.0 | 2.4 | -5.1
COc1ccc(CC(=O)N2CC(=O)N(CCc3ccccc3)C(=O)C2)cc1 | 8.7* | i | -0.8 | -1.6 | 0.0 | -1.7 | -0.5
